Measured values: PubChem BioAssay (NCI)
Compounds without any hit were thinned out: in the full panel of roughly 79,000, 15% have a hit. Activity calls are given as the source filed them. No stated cut-off is given here; in the data, active means growth inhibition above about 70%; inactive means the rest.

Legend:
[1] = NCI Yeast Anticancer Drug Screen. Data for the rad52 strain (AID 147);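 further: 0% = growth of vehicle-treated control cultures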; conditions: S. cerevisiae rad52 mutant growth inhibition, stronger effect = higher value
Procedure, shortened: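 Yeast strain carrying a DNA damage repair alteration was exposed to test compounds. Growth inhibition was measured relative to vehicle-treated controls.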

[2] = NCI Yeast Anticancer Drug Screen. Data for the wt1 strain (AID 149);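 further: 0% = growth of vehicle-treated wt1 cultures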; conditions: S. cerevisiae wt1 strain (SPY 50644) growth inhibition, stronger effect = higher value
Procedure, shortened: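 Growth inhibition read against vehicle controls after compound exposure of the wt1 yeast strain.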

[3] = NCI Yeast Anticancer Drug Screen. Data for the rad50EPP+ strain (AID 151);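 further: 0% = growth of vehicle-treated control cultures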; conditions: S. cerevisiae rad50 mutant strain, stronger effect = higher value
Procedure, shortened: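 Yeast strain carrying rad50 alteration (rad50EPP+) exposed to compounds; growth inhibition measured relative to vehicle-treated controls.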

[4] = NCI Yeast Anticancer Drug Screen. Data for the mgt1 strain (AID 153); conditions: S. cerevisiae mgt1 mutant growth inhibition, stronger effect = higher value
Procedure, shortened: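 Yeast mgt1 strain (DNA repair/cell-cycle alteration panel) exposed to compounds; growth inhibition measured relative to vehicle-treated controls.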

[5] = NCI Yeast Anticancer Drug Screen. Data for the rad50 strain (AID 155);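 further: 0% = growth of vehicle-only cultures of the same strain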; conditions: S. cerevisiae rad50 strain growth inhibition, stronger effect = higher value
Procedure, shortened: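 Readout: growth inhibition relative to vehicle-treated cultures. Compound exposure was carried out in a genetically defined yeast strain deficient in DNA damage repair.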

[6] = NCI Yeast Anticancer Drug Screen. Data for the mec2-1 strain (AID 157); conditions: S. cerevisiae mec2-1 strain, stronger effect = higher value
Procedure, shortened: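 mec2-1 yeast strain, carrying an alteration in DNA damage repair or cell cycle control, was exposed to compounds; growth inhibition was measured relative to vehicle-treated controls.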

[7] = NCI Yeast Anticancer Drug Screen. Data for the rad14 strain (AID 159);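 further: 0% = growth of vehicle-treated control cultures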; conditions: S. cerevisiae rad14 strain growth inhibition, stronger effect = higher value
Procedure, shortened: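 Growth inhibition vs vehicle controls; genetically altered yeast strain (DNA damage repair defect) treated with test compounds.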

[8] = NCI Yeast Anticancer Drug Screen. Data for the sgs1 mgt1 strain (AID 161);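 further: 0% = growth of cultures given vehicle only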; conditions: S. cerevisiae sgs1 mgt1 strain, stronger effect = higher value
Procedure, shortened: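 Yeast cells carrying a defined DNA-repair defect were exposed to test compounds. Growth inhibition was measured relative to vehicle-treated controls.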

[9] = NCI Yeast Anticancer Drug Screen. Data for the CLN2oe strain (AID 163);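 further: 0% = growth of vehicle-only control cultures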; conditions: S. cerevisiae CLN2oe strain, stronger effect = higher value
Procedure, shortened: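 Yeast cells carrying a defined cell-cycle control alteration were exposed to test compounds. Growth inhibition was scored against vehicle-treated control cultures.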

[10] = NCI Yeast Anticancer Drug Screen. Data for the cln2 rad14 strain (AID 165);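 further: 0% = growth equal to vehicle treated cultures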; conditions: S. cerevisiae cln2 rad14 strain, stronger effect = higher value
Procedure, shortened: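 Yeast carrying cln2 and rad14 alterations (cell cycle control and DNA damage repair) were exposed to compounds. Growth inhibition was measured against vehicle-treated controls.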

[11] = NCI Yeast Anticancer Drug Screen. Data for the bub3 strain (AID 167); conditions: S. cerevisiae bub3 mutant strain, stronger effect = higher value
Procedure, shortened: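 Readout: yeast growth inhibition, expressed relative to vehicle-only wells. The test organism is a mutant strain from a panel with lesions in DNA repair or checkpoint genes.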

[12] = NCI Yeast Anticancer Drug Screen. Data for the wt2 strain (AID 169);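 further: 0% = growth of vehicle-treated yeast cultures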; conditions: S. cerevisiae wt2 strain growth inhibition, stronger effect = higher value
Procedure, shortened: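 Yeast cells were exposed to test compounds, and growth inhibition was measured relative to vehicle-treated controls.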

[13] = NCI Yeast Anticancer Drug Screen. Data for the mlh1 strain (AID 171);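 further: 0% = growth of vehicle-treated control cultures of the same strain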; conditions: S. cerevisiae mlh1 strain growth inhibition, stronger effect = higher value
Procedure, shortened: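 Yeast carrying a defined genetic alteration in DNA damage repair or cell cycle control were exposed to test compounds. Growth inhibition was measured relative to vehicle-treated controls.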

[14] = NCI Yeast Anticancer Drug Screen. Data for the sgs1 strain (AID 173);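 further: 0% = growth of vehicle-only control cultures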; conditions: S. cerevisiae sgs1 mutant, stronger effect = higher value
Procedure, shortened: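 Yeast mutant strains carrying defined defects in DNA damage repair or cell cycle control were exposed to test compounds. Growth inhibition was scored against vehicle-treated controls.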

[15] = NCI Yeast Anticancer Drug Screen. Data for the mlh1 rad18 strain (AID 175); conditions: S. cerevisiae mlh1 rad18 strain growth inhibition, stronger effect = higher value
Procedure, shortened: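 Growth inhibition of the yeast strain was measured after compound exposure and expressed relative to vehicle-treated controls. The strain carries defined defects in DNA damage repair.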

[16] = NCI Yeast Anticancer Drug Screen. Data for the rad18 strain (AID 177); conditions: S. cerevisiae rad18 mutant growth inhibition, stronger effect = higher value
Procedure, shortened: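 Yeast carrying a defined DNA damage repair alteration were exposed to compounds. Growth inhibition was expressed relative to vehicle-treated controls.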

[17] = at 5.0 µM (retest, dose inferred, filed as 0.5)
[18] = at 50.0 µM (retest, dose inferred, filed as 5.0)

Measured: growth inhibition

CCCCCCCCCCCNC=O
inactive: [1]; at 1.2 µM -33% | [1]; at 3.7 µM -30% | [1]; at 11.0 µM -39% | [1]; at 33.0 µM 34% | [2]; at 1.2 µM -18% | [2]; at 3.7 µM -10% | [2]; at 11.0 µM -9% | [2]; at 33.0 µM 1% | [3]; at 1.2 µM -14% | [3]; at 3.7 µM -11% | [3]; at 11.0 µM 0% | [3]; at 33.0 µM 15% | [4]; at 1.2 µM -30% | [4]; at 3.7 µM -19% | [4]; at 11.0 µM -18% | [5]; at 1.2 µM -16% | [5]; at 3.7 µM -19% | [5]; [17] 1% | [5]; at 11.0 µM -41% | [5]; at 33.0 µM 29% | [6]; at 1.2 µM -22% | [6]; at 3.7 µM -21% | [6]; [17] 7% | [6]; at 11.0 µM -20% | [6]; at 33.0 µM 21% | [7]; at 1.2 µM -7% | [7]; at 3.7 µM -17% | [7]; at 11.0 µM -4% | [7]; at 33.0 µM 30% | [8]; [17] 9% | [9]; at 1.2 µM -15% | [9]; at 3.7 µM -14% | [9]; at 11.0 µM -27% | [9]; at 33.0 µM -20% | [10]; [17] 42% | [11]; at 1.2 µM -21% | [11]; at 3.7 µM -14% | [11]; [17] 22% | [11]; at 11.0 µM -12% | [11]; at 33.0 µM 21% | [12]; at 1.2 µM -45% | [12]; at 3.7 µM -39% | [12]; at 11.0 µM -33% | [12]; at 33.0 µM -5% | [13]; at 1.2 µM -17% | [13]; at 3.7 µM -19% | [13]; at 11.0 µM -11% | [13]; at 33.0 µM 69% | [14]; at 1.2 µM -14% | [14]; at 3.7 µM -17% | [14]; at 11.0 µM -19% | [14]; at 33.0 µM 3% | [15]; [17] -14% | [16]; at 1.2 µM -22% | [16]; at 3.7 µM -22% | [16]; at 11.0 µM -15% | [16]; at 33.0 µM 54%
active: [1]; at 100.0 µM 98% | [2]; at 100.0 µM 98% | [3]; at 100.0 µM 97% | [4]; at 33.0 µM 72% | [4]; at 100.0 µM 98% | [5]; [18] 96% | [5]; at 50.0 µM 89.9% | [5]; at 100.0 µM 98% | [6]; [18] 96% | [6]; at 50.0 µM 91.3% | [6]; at 100.0 µM 98% | [7]; at 100.0 µM 98% | [8]; [18] 93% | [8]; at 50.0 µM 92.5% | [9]; at 100.0 µM 98% | [10]; [18] 94% | [10]; at 50.0 µM 88% | [11]; [18] 97% | [11]; at 50.0 µM 89.4% | [11]; at 100.0 µM 98% | [12]; at 100.0 µM 98% | [13]; at 100.0 µM 98% | [14]; at 100.0 µM 99% | [15]; [18] 97% | [15]; at 50.0 µM 88.6% | [16]; at 100.0 µM 98%

Oc1ccc(N=Nc2ccc(Cl)cc2)cc1
active: [1]; at 11.0 µM 97% | [1]; at 33.0 µM 98% | [1]; at 100.0 µM 98% | [2]; at 33.0 µM 99% | [2]; at 100.0 µM 99% | [3]; at 33.0 µM 98% | [3]; at 100.0 µM 97% | [4]; at 33.0 µM 99% | [4]; at 100.0 µM 99% | [5]; at 11.0 µM 94% | [5]; at 33.0 µM 99% | [5]; [18] 99% | [5]; at 50.0 µM 99.5% | [5]; at 100.0 µM 98% | [6]; at 11.0 µM 90% | [6]; at 33.0 µM 99% | [6]; [18] 98% | [6]; at 50.0 µM 98.2% | [6]; at 100.0 µM 99% | [7]; at 33.0 µM 99% | [7]; at 100.0 µM 98% | [8]; [18] 99% | [8]; at 50.0 µM 98.7% | [9]; at 11.0 µM 97% | [9]; at 33.0 µM 99% | [9]; at 100.0 µM 99% | [10]; [18] 99% | [10]; at 50.0 µM 99.5% | [11]; [17] 81% | [11]; at 11.0 µM 94% | [11]; at 33.0 µM 99% | [11]; [18] 99% | [11]; at 50.0 µM 99.2% | [11]; at 100.0 µM 99%
inactive: [1]; at 1.2 µM 3% | [1]; at 3.7 µM 23% | [2]; at 1.2 µM -2% | [2]; at 3.7 µM 7% | [2]; at 11.0 µM 52% | [3]; at 1.2 µM 8% | [3]; at 3.7 µM 12% | [3]; at 11.0 µM 50% | [4]; at 1.2 µM -3% | [4]; at 3.7 µM 4% | [4]; at 11.0 µM 61% | [5]; at 1.2 µM 1% | [5]; at 3.7 µM 30% | [5]; [17] -27% | [6]; at 1.2 µM 8% | [6]; at 3.7 µM 15% | [6]; [17] -13% | [7]; at 1.2 µM 2% | [7]; at 3.7 µM 7% | [7]; at 11.0 µM 60% | [8]; [17] -10% | [9]; at 1.2 µM 25% | [9]; at 3.7 µM 45% | [10]; [17] -6% | [11]; at 1.2 µM 57% | [11]; at 3.7 µM 65%
